Measured values: PubChem BioAssay (EPA / NIEHS)
Results filed as inconclusive are left out. Active and inactive are the calls of the source. The calls were made as follows, unless noted: active = hit-call score of the fitted dose curve at least 0.9, where 1 is the maximum; inconclusive = response in the unintended direction; inactive = score below 0.9.

Legend:
[1] = test system: Thyroperoxidase (TPO), gene 54314; assay: CCTE_Simmons_AUR_rTPO: CCTE's Amplex UltraRed Assay for Thyroperoxidase (TPO) Inhibition, Simmons Lab (AID 2283662);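 as to AC50: potency for loss of signal meaning inhibition of peroxidase activity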
Procedure, shortened: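 Endpoint is decreased Amplex UltraRed fluorescence after a 30-min, 37C reaction of rat thyroid microsomes with 300 uM H2O2. Eight test concentrations (5 nM–87.5 uM final) in 0.5% DMSO, three biological replicates each.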

[2] = CCTE_Simmons_CellTiterGLO_HEK293T: Viability Assessment in CCTE's Assays for Thyroperoxidase (TPO) Inhibition, Simmons Lab (AID 2283665);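 as to AC50: cells exposed to compound for 24 h before readout; actives reduce ATP signal below DMSO vehicle meaning cytotoxicity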
Procedure, shortened: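 ATP depletion measured in HEK293T cells after 24 h dosing (8 concentrations, 5 nM–87.5 uM final; DMSO 0.5%) using CellTiter-Glo luminescence; curves fit for loss of signal against DMSO baseline.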

[3] = target: Luciferin 4-monooxygenase (Photinus pyralis) (UniProt P08659); assay: CCTE_Simmons_QuantiLum_inhib_2: CCTE's Firefly Luciferase Inhibition Assay, Simmons Lab (AID 2283767);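 as to AC50: potency for inhibitors that lower luciferase luminescence relative to DMSO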
Chain of Luciferin 4-monooxygenase (Photinus pyralis) (P08659 whole entry, looked up): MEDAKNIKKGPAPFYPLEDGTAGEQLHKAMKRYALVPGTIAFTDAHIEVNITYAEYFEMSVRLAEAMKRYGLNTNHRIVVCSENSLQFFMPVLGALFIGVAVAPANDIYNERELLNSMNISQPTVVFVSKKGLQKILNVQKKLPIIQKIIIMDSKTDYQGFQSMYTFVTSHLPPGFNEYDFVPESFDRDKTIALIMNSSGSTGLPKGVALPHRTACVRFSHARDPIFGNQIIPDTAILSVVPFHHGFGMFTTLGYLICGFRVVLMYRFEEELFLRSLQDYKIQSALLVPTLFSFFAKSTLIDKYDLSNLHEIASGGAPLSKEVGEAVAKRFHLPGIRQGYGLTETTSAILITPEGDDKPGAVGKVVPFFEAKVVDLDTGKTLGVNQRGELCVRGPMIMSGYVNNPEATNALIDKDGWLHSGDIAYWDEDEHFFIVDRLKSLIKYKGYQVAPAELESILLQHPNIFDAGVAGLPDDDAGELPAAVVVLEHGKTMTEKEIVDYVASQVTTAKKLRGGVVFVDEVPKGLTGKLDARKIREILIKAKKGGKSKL
Procedure, shortened: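 Eight-point titrations of each chemical, 5 nM–87.5 uM final in 0.5% DMSO, were run in three biological replicates against recombinant luciferase for 30 min at 37C. Bioluminescence signal loss, read on reagent injection, gave the inhibition endpoint.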

[4] = TOX21_p53_BLA_p5_viability: Viability Assessment in the Tox21 HCT-116 p53 Agonism Beta-lactamase Assay, Phase 5 (AID 2283600)
Procedure, shortened: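 Workflow: seed 4000 cells per well, wait 5 h, add compounds (DMSO, 217-fold dilution), incubate 16 h, load CCF4-AM 2 h, add CellTiter-Glo, read luminescence after 30 min.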

[5] = target: Cellular tumor antigen p53 (Homo sapiens) (UniProt P04637); assay: TOX21_p53_BLA_p4_ratio: Tox21 HCT-116 p53 Agonism Beta-lactamase Assay, Ratio, Phase 4 (AID 2283601)
Chain of Cellular tumor antigen p53 (Homo sapiens) (P04637 whole entry, looked up): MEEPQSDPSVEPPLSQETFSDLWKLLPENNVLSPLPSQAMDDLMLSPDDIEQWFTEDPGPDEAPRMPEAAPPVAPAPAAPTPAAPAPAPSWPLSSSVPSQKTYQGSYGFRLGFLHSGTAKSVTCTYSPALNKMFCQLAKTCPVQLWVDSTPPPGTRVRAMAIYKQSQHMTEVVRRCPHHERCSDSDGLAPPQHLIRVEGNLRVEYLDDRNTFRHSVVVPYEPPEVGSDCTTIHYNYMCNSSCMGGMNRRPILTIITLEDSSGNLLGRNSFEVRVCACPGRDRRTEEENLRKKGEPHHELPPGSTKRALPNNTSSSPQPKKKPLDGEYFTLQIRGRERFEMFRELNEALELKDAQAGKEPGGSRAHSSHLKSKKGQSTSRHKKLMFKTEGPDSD
Procedure, shortened: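 HCT-116 p53 beta-lactamase reporter cells (4000/well) preincubated 5 h, then compound (217-fold dilution of DMSO stock) for 16 h at 37C. CCF4-AM substrate added 2 h at room temperature; 460/530 nm emission ratio fitted upward versus DMSO.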

PGR (gene 5241) [6] = target: PGR (gene 5241) (UniProt P06401); assay: TOX21_PR_BLA_Followup_Agonist_ratio: Tox21 HEK293 Progesterone Receptor (PR) Agonism Beta-lactamase Follow-Up Assay, Ratio (AID 2283933)
Chain of PGR (gene 5241) (P06401 whole entry, looked up): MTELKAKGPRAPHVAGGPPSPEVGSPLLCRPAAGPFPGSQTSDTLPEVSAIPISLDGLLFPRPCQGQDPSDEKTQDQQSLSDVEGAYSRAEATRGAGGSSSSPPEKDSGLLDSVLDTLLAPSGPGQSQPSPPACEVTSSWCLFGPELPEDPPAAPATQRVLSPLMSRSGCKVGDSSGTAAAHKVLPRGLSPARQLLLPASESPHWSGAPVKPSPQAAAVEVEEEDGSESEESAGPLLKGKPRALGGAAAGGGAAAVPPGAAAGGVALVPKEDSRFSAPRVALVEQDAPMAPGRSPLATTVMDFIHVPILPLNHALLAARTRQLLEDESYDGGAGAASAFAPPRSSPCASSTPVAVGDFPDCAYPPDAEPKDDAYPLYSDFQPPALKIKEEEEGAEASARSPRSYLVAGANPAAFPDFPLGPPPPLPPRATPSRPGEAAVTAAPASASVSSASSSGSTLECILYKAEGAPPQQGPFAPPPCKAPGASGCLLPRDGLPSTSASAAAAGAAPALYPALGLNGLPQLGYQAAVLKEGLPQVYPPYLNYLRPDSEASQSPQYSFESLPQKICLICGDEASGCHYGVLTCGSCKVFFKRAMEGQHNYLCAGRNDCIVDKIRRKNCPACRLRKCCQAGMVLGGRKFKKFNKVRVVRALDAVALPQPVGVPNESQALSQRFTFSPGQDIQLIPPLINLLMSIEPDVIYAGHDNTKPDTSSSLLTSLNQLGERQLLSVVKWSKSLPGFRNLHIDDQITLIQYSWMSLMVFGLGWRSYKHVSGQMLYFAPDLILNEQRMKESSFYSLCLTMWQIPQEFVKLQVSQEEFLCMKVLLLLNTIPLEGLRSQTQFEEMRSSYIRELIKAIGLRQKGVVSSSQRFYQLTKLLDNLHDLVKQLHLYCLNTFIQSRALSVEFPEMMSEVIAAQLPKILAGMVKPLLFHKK
Procedure, shortened: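 Ratio-based beta-lactamase reporter signal after 16 hr compound treatment of PR-UAS-bla HEK293T cells at 37C. Substrate loading lasted 2 hr at room temperature.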

PGR (gene 5241) [7] = target: PGR (gene 5241) (UniProt P06401); assay: TOX21_PR_BLA_Followup_Antagonist_ratio: Tox21 HEK293 Progesterone Receptor (PR) Antagonism Beta-lactamase Follow-Up Assay, Ratio (AID 2283934);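 also: PR-UAS-bla HEK293T cells stimulated with 1 nM R5020 agonist for 16 hr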
Procedure, shortened: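 Measured in PR-UAS-bla HEK293T cells co-treated with compound and 1 nM promegestone for 16 hr; beta-lactamase ratio read after 2 h FRET substrate loading, with parallel CellTiter-Glo cytotoxicity.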

[8] = TOX21_PR_BLA_Followup_Agonist_viability: Viability Assessment in the Tox21 HEK293 Progesterone Receptor (PR) Agonism Beta-lactamase Follow-Up Assay (AID 2283935);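 also: signal loss means lower viability so actives are cytotoxic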
Procedure, shortened: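 Viability is read as CellTiter-Glo luminescence, where loss of signal indicates cytotoxicity. The cells are PR-UAS-bla HEK293T given compounds for 16 hr at 37C and 5% CO2, in the same wells used for the bla readout.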

[9] = TOX21_PR_BLA_Followup_Antagonist_viability: Viability Assessment in the Tox21 HEK293 Progesterone Receptor (PR) Antagonism Beta-lactamase Follow-Up Assay (AID 2283936);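 also: cells exposed to compound with R5020 agonist for 16 h; hits lower the luminescence signal meaning cytotoxicity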
Procedure, shortened: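 PR-UAS-bla HEK293T cells in medium with 2% charcoal-stripped FBS were treated with compounds plus R5020 for 16 hr at 37C. After the beta-lactamase read, CellTiter-Glo was added to the same wells and luminescence read after 30 min at room temperature.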

PGR (gene 5241) [10] = target: PGR (gene 5241) (UniProt P06401); assay: TOX21_PR_LUC_Followup_Agonist: Tox21 HEK293 Progesterone Receptor (PR) Agonism Luciferase Follow-Up Assay (AID 2283937; active = hit-call score of the fitted dose curve at least 0.9, where 1 is the maximum; inactive = score below 0.9)
Procedure, shortened: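 In HEK293 cells stably expressing PR-A with a luciferase reporter, compounds were incubated 16 h at 37C, and induced luminescence was quantified with ONE-Glo, multiplexed with cell viability.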

PGR (gene 5241) [11] = target: PGR (gene 5241) (UniProt P06401); assay: TOX21_PR_LUC_Followup_Antagonist: Tox21 HEK293 Progesterone Receptor (PR) Antagonism Luciferase Follow-Up Assay (AID 2283938);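 also: curve fitted upward as signal gain over DMSO baseline despite antagonist label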
Procedure, shortened: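 Cells are grown 5 days in charcoal-stripped-FBS assay medium, plated, left 5 h, then dosed with compound and incubated 16 h. ONE-Glo reagent is added and luminescence read after 30 min.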

[12] = CCTE_Harrill_HTTr_Viability_MCF7: CCTE's 6-hour Cell Viability Assessment for the High-Throughput Transcriptomics (HTTr) Platform, in MCF-7 cells cultured in DMEM + 10% fetal bovine serum, Harrill Lab (AID 2284010; active = hit-call score of the fitted dose curve at least 0.9, where 1 is the maximum; inactive = score below 0.9)
Procedure, shortened: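 Eight-point concentration series, six-hour exposure. Propidium iodide exclusion imaged to assess membrane integrity as a cytotoxicity readout; bidirectional fitting was done with DMSO as negative control and activity baseline.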

[13] = CCTE_Harrill_HTTr_Apoptosis_MCF7: CCTE's 6-hour Apoptosis Assessment for the High-Throughput Transcriptomics (HTTr) Platform, in MCF-7 cells cultured in DMEM + 10% fetal bovine serum, Harrill Lab (AID 2284011; active = hit-call score of the fitted dose curve at least 0.9, where 1 is the maximum; inactive = score below 0.9)
Procedure, shortened: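 MCF-7 (DMEM + 10% FBS), 384-well; 8-pt dilution series, 6 h chemical exposure; caspase-3/7 activation via CellEvent Caspase 3/7 Green, HCI; bidirectional fit vs DMSO.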

[14] = CCTE_Harrill_HTTr_CellCount_MCF7: CCTE's Cell Proliferation Assessment for the High-Throughput Transcriptomics (HTTr) Platform, Harrill Lab (AID 2284012);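 also: count of Hoechst-stained nuclei per well by high-content imaging in MCF-7 cells; cells exposed to compound for six hours; intended direction is loss of nuclei count meaning fewer cells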
Procedure, shortened: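 For this full-screen endpoint, MCF-7 cultures received eight compound dilutions for six hours. Well nuclei counts from Hoechst imaging were analyzed relative to DMSO.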

[15] = ACEA_ER_AUC_viability: ACEA Biosciences xCELLigence Real-Time Cell Analysis on Estrogen Receptor Agonism for Viability (AID 2283782);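 also: hit means loss of impedance signal meaning reduced cell growth or viability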
Procedure, shortened: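 Read-out: real-time electrical impedance (RT-CES) area under curve, loss of signal taken as reduced viability, normalized to DMSO baseline. T-47D cells, charcoal-stripped serum medium, compounds up to 100 uM final, continuous exposure, 80 h.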

O=C1CC(c2ccc(O)cc2)Oc2cc(O)cc(O)c21 (stereo not drawn)
AC50 [1]: 0.742 µM (active) | outcome [2]: inactive | outcome [3]: inactive

Cc1ccc(C)c(N)c1
outcome [4]: inactive | outcome [5]: inactive

CCCCOC(=O)c1ccccc1O
outcome [1]: inactive | AC50 [2]: 53.6 µM (active) | outcome [3]: inactive

OC(c1ccccc1)c1ccccc1
outcome [1]: inactive | outcome [3]: inactive

Cc1ccc(C=C2C(=O)C3(C)CCC2C3(C)C)cc1 (stereo not drawn)
outcome [1]: inactive | AC50 [2]: 15.3 µM (active)

O=C(NO)c1ccccc1O
AC50 [1]: 0.358 µM (active) | outcome [3]: inactive

Clc1ccc2c(c1)Nc1ccccc1S2
outcome (PGR (gene 5241) [6]): inactive | AC50 (PGR (gene 5241) [7]): 19.4 µM (active) | outcome [8]: inactive | outcome [9]: inactive | outcome (PGR (gene 5241) [10]): inactive | AC50 (PGR (gene 5241) [11]): 28.9 µM (active)

COc1c[nH]ccc1=O
outcome [1]: inactive | outcome [3]: inactive

CSc1nc2ccccc2s1
outcome [1]: inactive | AC50 [2]: 53.6 µM (active) | AC50 [3]: 35.1 µM (active)

CCCCc1cc2ccccc2c(OCCN(C)C)n1
outcome [4]: inactive | outcome [5]: inactive

CCOC(=O)/C=C/C(=O)OCC
outcome [4]: inactive | outcome [5]: inactive

O=c1cc(O)cc[nH]1
outcome [1]: inactive

CCN1CCCC1CNC(=O)c1cc(S(=O)(=O)CC)c(N)cc1OC (stereo not drawn)
outcome [5]: inactive

CN(C)C(=S)N(C)C
outcome [1]: inactive | AC50 [3]: 79.5 µM (active)

C/C=C(/C(=C/C)c1ccc(OC(C)=O)cc1)c1ccc(OC(C)=O)cc1
outcome (PGR (gene 5241) [6]): inactive | AC50 (PGR (gene 5241) [7]): 9.64 µM (active) | outcome [8]: inactive | outcome [9]: inactive | outcome (PGR (gene 5241) [10]): inactive | AC50 (PGR (gene 5241) [11]): 14.7 µM (active)

O=C(c1ccccc1)c1ccc(O)cc1
outcome [1]: inactive | outcome [2]: inactive | outcome [3]: inactive | outcome [12]: inactive | outcome [13]: inactive | outcome [14]: inactive

COc1ccc(-c2cc(=S)ss2)cc1
outcome [5]: inactive

O=[N+]([O-])c1ccc2[nH]c(=S)[nH]c2c1
AC50 [1]: 0.315 µM (active) | outcome [3]: inactive

CC(C)NCC(O)COc1ccc(CCOCC2CC2)cc1 (stereo not drawn)
outcome [4]: inactive | outcome [5]: inactive

O=C(O)c1c(Cl)ccc(Cl)c1Cl
outcome [15]: inactive

O=Cc1c2ccccc2c(Cl)c2ccccc12
outcome [5]: inactive

ClC/C=C\CCl
outcome [5]: inactive
